Source: PubChem BioAssay AID1159580 (chemical genetic matrix, 2015)
Hit rate of the full screen: of about 5,500 compounds, about 2,000 (36%) were called active. Inconclusive results (about 18%) are left out. No stated cut-off is given here; in the data, active means normalized growth mostly below about 0.91 (no sharp cut-off); inconclusive means no clear call, values can overlap the other calls; inactive means mostly above about 0.92. The list shows a part of the results.

Experiment: chemical genetic growth profiling, strain panel (AID 1159580);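 further: tested at 20 µM; growth read once vehicle control cultures reached saturation at 30 °C; 1 = growth at the plate median or of vehicle wells; lower values mean less growth of the strain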
Conditions: S. cerevisiae deletion strains, growth OD
[1] = locus YHR030C, strain SLT2, hits give low values
[2] = locus YJL095W, strain BCK1, hits give low values

Measured: normalized growth

CC(=O)O[C@@H]1CC2C(C)(C)[C@H](O)CC[C@]2(C)C2CC[C@@]3(C)[C@H](c4ccoc4)OC(=O)[C@H]4O[C@]43[C@@]21C (stereo partly specified)
inactive: locus YAL013W, strain DEP1, hits give low values 1.01 | locus YBR021W, strain FUR4, hits give low values 0.971 | locus YBR229C, strain ROT2, hits give low values 0.996 | locus YCL029C, strain bik1, hits give low values 0.997 | locus YDL035C, strain GPR1, hits give low values 0.983 | locus YDL074C, strain BRE1, hits give low values 0.994 | locus YDL101C, strain DUN1, hits give low values 1.02 | locus YDL134C, strain PPH21, hits give low values 0.982 | locus YDL185W, strain tfp1, hits give low values 1.02 | locus YDL192W, strain arf1, hits give low values 0.999 | locus YDR101C, strain arx1, hits give low values 0.993 | locus YDR150W, strain NUM1, hits give low values 1 | locus YDR162C, strain NBP2, hits give low values 1.01 | locus YDR318W, strain mcm21, hits give low values 1.02 | locus YDR388W, hits give low values 1.01 | locus YDR502C, strain sam2, hits give low values 1.02 | locus YEL061C, strain CIN8, hits give low values 1.01 | locus YER110C, hits give low values 1.03 | locus YER155C, strain BEM2, hits give low values 1.01 | locus YER167W, strain BCK2, hits give low values 1.01 | locus YGL078C, strain dbp3, hits give low values 1.04 | locus YGL086W, strain mad1, hits give low values 1.02 | locus YGL248W, strain PDE1, hits give low values 1.02 | locus YGR078C, strain PAC10, hits give low values 1.05 | locus YGR135W, strain pre9, hits give low values 1.06 | locus YGR252W, strain gcn5, hits give low values 1.03 | [1] 1.01 | locus YHR079C, strain IRE1 (second series), hits give low values 1.01 | locus YHR094C, strain hxt1, hits give low values 1.01 | locus YHR129C, strain ARP1, hits give low values 1 | locus YHR200W, strain rpn10, hits give low values 1.01 | locus YIL066C, strain RNR3, hits give low values 0.984 | locus YIL073C, strain SPO22, hits give low values 1.03 | locus YIL125W, strain kgd1, hits give low values 1.01 | locus YIR030C, strain dcg1, hits give low values 1.01 | [2] 1.03 | locus YJL134W, strain LCB3, hits give low values 1.01 | locus YJL168C, strain set2, hits give low values 1.02 | locus YJL187C, strain SWE1 (second series), hits give low values 1.03 | locus YKL009W, strain mrt4, hits give low values 0.996 | locus YKL068W, hits give low values 0.996 | locus YKL085W, strain MDH1 (second series), hits give low values 1.01 | locus YKL085W, strain MDH1, hits give low values 1.01 | locus YKR001C, strain vps1, hits give low values 1.01 | locus YLR039C, strain RIC1, hits give low values 1.07 | locus YLR058C, strain SHM2, hits give low values 1.01 | locus YLR102C, strain apc9, hits give low values 1.01 | locus YLR262C, strain YPT6, hits give low values 1.13 | locus YLR268W, strain sec22, hits give low values 0.975 | locus YLR342W, strain FKS1 (second series), hits give low values 1.02 | locus YLR371W, strain rom2, hits give low values 1.01 | locus YLR418C, strain cdc73, hits give low values 1.02 | locus YML016C, strain PPZ1, hits give low values 1.01 | locus YML032C, strain rad52, hits give low values 0.978 | locus YML124C, strain tub3, hits give low values 1.02 | locus YMR078C, strain ctf18, hits give low values 1.01 | locus YMR223W, strain ubp8, hits give low values 1 | locus YMR307W, strain GAS1, hits give low values 1.09 | locus YNL067W, strain RPL9B, hits give low values 1.04 | locus YNL153C, strain GIM3, hits give low values 1.04 | locus YNL233W, strain BNI4, hits give low values 1.02 | locus YNL250W, strain rad50, hits give low values 1.04 | locus YNL271C, strain bni1, hits give low values 1.03 | locus YNL298W, strain CLA4, hits give low values 1.01 | locus YNL307C, strain MCK1, hits give low values 1.02 | locus YNR052C, strain pop2, hits give low values 1.04 | locus YOL006C, strain TOP1, hits give low values 1.01 | locus YOL012C, strain htz1 0.714 | locus YOL147C, strain pex11, hits give low values 1.01 | locus YOR061W, strain CKA2, hits give low values 1 | locus YOR069W, strain VPS5, hits give low values 1.01 | locus YOR136W, strain idh2, hits give low values 1.01 | locus YOR144C, strain elg1, hits give low values 1.01 | locus YOR184W, strain ser1, hits give low values 0.993 | locus YOR316C, strain cot1, hits give low values 1.02 | locus YPL241C, strain CIN2, hits give low values 1.01 | locus YPR119W, strain clb2, hits give low values 1.01 | locus YPR141C, strain kar3, hits give low values 1 | locus YPR163C, strain tif3, hits give low values 1.02 | locus YPR167C, strain met16, hits give low values 1.02 | strain wtn01, hits give low values 0.984

CC(=O)O[C@@H]1CC2C(C)(C)[C@H](O)C=C[C@]2(C)C2CC[C@@]3(C)[C@H](c4ccoc4)OC(=O)C4OC43[C@@]21C (stereo partly specified)
inactive: locus YAL021C, strain ccr4, hits give low values 1.02 | locus YAL026C, strain drs2, hits give low values 1.03 | locus YAL030W, strain snc1, hits give low values 1.01 | locus YBL061C, strain skt5, hits give low values 1.02 | locus YBR009C, strain hhf1, hits give low values 1.02 | locus YBR023C, strain chs3, hits give low values 1.03 | locus YBR171W, strain sec66, hits give low values 1.01 | locus YBR231C, strain swc5, hits give low values 1.02 | locus YBR279W, strain paf1, hits give low values 1.02 | locus YCL011C, strain gbp2, hits give low values 1.02 | locus YCL016C, strain dcc1, hits give low values 1.02 | locus YCL061C, strain MRC1, hits give low values 1.01 | locus YCL069W, strain vba3, hits give low values 1.02 | locus YCR088W, strain abp1, hits give low values 1.02 | locus YDL005C, strain med2, hits give low values 1.01 | locus YDL040C, strain nat1, hits give low values 1.02 | locus YDR001C, strain nth1, hits give low values 1.01 | locus YDR069C, strain doa4, hits give low values 1.04 | locus YDR137W, strain rgp1, hits give low values 1.03 | locus YDR159W, strain sac3, hits give low values 1.03 | locus YDR195W, strain ref2 1.06 | locus YDR297W, strain sur2, hits give low values 1.01 | locus YDR334W, strain swr1, hits give low values 1.02 | locus YDR335W, strain msn5, hits give low values 1.02 | locus YDR392W, strain spt3, hits give low values 0.963 | locus YEL003W, strain gim4, hits give low values 1.02 | locus YEL037C, strain rad23, hits give low values 1.02 | locus YEL061C, strain CIN8 (second series), hits give low values 1.01 | locus YER015W, strain faa2, hits give low values 1.02 | locus YER016W, strain bim1, hits give low values 1.02 | locus YER111C, strain swi4, hits give low values 1.02 | locus YER155C, strain BEM2 (second series), hits give low values 1.03 | locus YFR010W, strain ubp6, hits give low values 1.03 | locus YGL167C, strain pmr1, hits give low values 1.02 | locus YGL173C, strain kem1, hits give low values 1.02 | locus YGL227W, strain vid30, hits give low values 1.02 | locus YGL240W, strain doc1, hits give low values 1.02 | locus YGL253W, strain hxk2, hits give low values 1.01 | locus YHR013C, strain ard1, hits give low values 1.04 | locus YHR027C, strain rpn1, hits give low values 1.02 | [1] 0.999 | locus YHR079C, strain IRE1, hits give low values 0.99 | locus YHR142W, strain chs7, hits give low values 1.02 | locus YJL092W, strain hpr5, hits give low values 1.02 | locus YJL095W, strain BCK1 (second series), hits give low values 1.02 | [2] 1 | locus YJL115W, strain asf1, hits give low values 1.02 | locus YJL129C, strain trk1, hits give low values 1.04 | locus YJL154C, strain vps35, hits give low values 1.01 | locus YJL164C, strain tpk1, hits give low values 0.998 | locus YJL166W, strain qcr8, hits give low values 1.01 | locus YJL187C, strain SWE1, hits give low values 1.01 | locus YJR066W, strain TOR1, hits give low values 0.963 | locus YKL160W, strain elf1, hits give low values 1.01 | locus YKR026C, strain gcn3, hits give low values 0.998 | locus YKR091W, strain srl3, hits give low values 1.02 | locus YLL001W, strain dnm1, hits give low values 1.01 | locus YLL026W, hits give low values 1.02 | locus YLL041C, strain sdh2, hits give low values 1.01 | locus YLR027C, strain aat2, hits give low values 1.01 | locus YLR113W, strain HOG1, hits give low values 0.95 | locus YLR221C, strain rsa3, hits give low values 1.01 | locus YLR258W, strain gsy2, hits give low values 1.02 | locus YLR262C, strain YPT6 (second series), hits give low values 1.02 | locus YLR320W, strain mms22, hits give low values 1.01 | locus YLR342W, strain FKS1, hits give low values 1.03 | locus YLR357W, strain rsc2, hits give low values 1.03 | locus YLR370C, strain arc18, hits give low values 1.02 | locus YLR384C, strain iki3, hits give low values 1.02 | locus YML120C, strain ndi1, hits give low values 1.02 | locus YMR058W, strain fet3, hits give low values 1.02 | locus YMR125W, strain sto1, hits give low values 1.03 | locus YMR129W, hits give low values 1.01 | locus YMR205C, strain PFK2, hits give low values 1.02 | locus YMR231W, strain pep5, hits give low values 1.02 | locus YNL071W, strain lat1, hits give low values 1.02 | locus YNL183C, strain NPR1, hits give low values 0.955 | locus YNL209W, strain ssb2, hits give low values 1.02 | locus YNL248C, strain rpa49, hits give low values 1.01 | locus YNL322C, strain KRE1 (second series), hits give low values 1.02 | locus YNR049C, strain mso1, hits give low values 1.02 | locus YOR001W, strain rrp6, hits give low values 1.01 | locus YOR070C, strain gyp1, hits give low values 1.02 | locus YOR080W, strain dia2, hits give low values 1.03 | locus YOR083W, strain WHI5, hits give low values 1 | locus YOR106W, strain vam3, hits give low values 1.01 | locus YOR231W, strain MKK1, hits give low values 0.945 | locus YOR265W, strain rbl2, hits give low values 1.02 | locus YOR270C, strain vph1, hits give low values 1.04 | locus YOR290C, strain snf2, hits give low values 0.982 | locus YPL051W, strain arl3, hits give low values 1 | locus YPL078C, strain atp4, hits give low values 1.01 | locus YPL106C, strain sse1, hits give low values 1.04 | locus YPL240C, strain hsp82, hits give low values 1.02 | locus YPL256C, strain CLN2, hits give low values 0.962
